# Laboratory results published in PubChem BioAssay (Tox21).
# Values without a mark were called inactive. Inconclusive results are not listed. Where a call stands in place of a potency, no number is given. Calls of active or inactive are those of the source. Unless noted, calls come from the whole dose curve; as a rule, active = well fitted curve in the direction sought with a large enough effect in the repeat runs; inconclusive = weak or mixed curves; inactive = no such curve, though single readings can be large; an effect the other way counts as inactive or inconclusive.
# How the values were obtained:
# [1] = qHTS assay for small molecules that induce genotoxicity in human embryonic kidney cells expressing luciferase-tagged ATAD5 (AID 651632); note: nearly all actives have a fitted effect of over 15% in size
# Method in brief: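 Concentration-response screen for ATAD5 upregulation in HEK293T luciferase reporter cells; 16 hr treatment at 37C, then luminescence after 30 min with Amplite at room temperature.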
# [2] = qHTS assay for small molecule agonists of the p53 signaling pathway - cell viability (AID 651633; calls by dose curve;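 note: p53RE-bla HCT reporter cells with a stable beta-lactamase p53 reporter; series mostly up to about 83 µM; nearly all actives have a fitted effect of over 30% in size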)
# Method in brief: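 p53RE-bla cells were treated with compound for 16 hours at 37 C. Cytotoxicity was then measured as CellTiter-Glo luminescence after 30 min at room temperature.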
# [3] = qHTS assay for small molecules that induce genotoxicity in human embryonic kidney cells expressing luciferase-tagged ATAD5 - cell viability (AID 651634; calls by dose curve; note: nearly all actives have a fitted effect of over 25% in size; note: potency is the fitted concentration of half-maximal effect)
# Method in brief: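 15.5 hr compound or vehicle exposure of HEK293T cells expressing luciferase-tagged ATAD5 at 37C; live-cell protease activity is read by fluorescence after 30 min of CellTiter-Fluor.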
# [4] = qHTS assay for small molecule disruptors of the mitochondrial membrane potential - cell viability (AID 720634; calls by dose curve;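 note: human HepG2 liver cancer cells; series mostly up to about 83 µM; nearly all actives have a fitted effect of over 20% in size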)
# Method in brief: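 In this qHTS format, HepG2 cells plated overnight were pinned with compound, incubated 1 hr, and assayed for ATP luminescence with CellTiter-Glo after m-MPI dye addition.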
# [5] = qHTS assay to test for compound auto fluorescence at 590 nm (red) in HepG2 cells (AID 720674)
# Method in brief: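 Seeding: 2,000 HepG2 cells/well, MEM/10% FBS, overnight 37 C. Dosing: compound vs DMSO. Incubation: 1 hr, 37 C, 5% CO2. Read: fluorescence 540 ex/590 em, Rose Bengal sodium as red reference.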
# [6] = qHTS assay to test for compound auto fluorescence at 460 nm (blue) in HEK293 cells (AID 720678)
# Method in brief: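 Blue read-out at excitation 405 nm and emission 460 nm follows overnight compound exposure of HEK293 cells at 37C in 5% CO2. Activity is given as auto fluorescence equivalency to triamterene.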
# [7] = qHTS assay to test for compound auto fluorescence at 535 nm (green) in HEK293 cells (AID 720680)
# [8] = qHTS assay to test for compound auto fluorescence at 535 nm (green) in HEK293 cell free culture (AID 720682)
# Method in brief: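 Intrinsic compound fluorescence is measured in culture medium containing 10% FBS, with excitation at 485 nm and detection at 535 nm, referenced to fluorescein.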
# [9] = qHTS assay to test for compound auto fluorescence at 590 nm (red) in HEK293 cell free culture (AID 720683)
# Method in brief: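 Cell-free wells of DMEM with 10% FBS received compound, and intrinsic fluorescence was read at excitation/emission 540/590 nm. Values expressed as equivalence to Rose Bengal sodium.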
# [10] = qHTS assay to test for compound auto fluorescence at 460 nm (blue) in HepG2 cell free culture (AID 720685)
# Method in brief: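 Cell-free plates of MEM plus 10% FBS received 23 nL compound or DMSO vehicle; blue-channel (405/460 nm) intensity scored against triamterene as reference fluorophore.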
# [11] = qHTS assay to test for compound auto fluorescence at 460 nm (blue) in HepG2 cells (AID 720687)
# Method in brief: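 HepG2 cells in MEM with 10% FBS, attached overnight at 37 C, were exposed to compound or DMSO for 1 hr at 37 C, 5% CO2. Blue fluorescence was read at 405/460 nm, with triamterene as reference fluorophore.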
# [12] = qHTS assay for identifying genotoxic compounds that show differential cytotoxicity against isogenic chicken DT40 cell lines with known DNA damage response pathways - wild type cell line (AID 743012); note: nearly all actives have a fitted effect of over 60% in size; note: potency is the fitted concentration of half-maximal effect
# Method in brief: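 Endpoint: CellTiter-Glo luminescence, 30 min RT. Cells: wild type DT40, 300/well. Exposure: compounds in DMSO, 40 h, 37 C/5% CO2, after ~0.5 h pre-incubation.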
# [13] = qHTS assay to identify small molecule antagonists of the androgen receptor (AR) signaling pathway - cell viability counter screen (AID 743033; note: nearly all actives have a fitted effect of over 45% in size)
# [14] = test system: thyroid hormone receptor (rat, GH3 cells); assay: qHTS assay to identify small molecule agonists of the thyroid receptor (TR) signaling pathway (AID 743066; calls by dose curve)
# [15] = qHTS assay to identify small molecule antagonists of the estrogen receptor alpha (ER-alpha) signaling pathway - cell viability counter screen (AID 743074; calls by dose curve;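 note: HEK293 cells carrying ER-alpha-UAS-bla reporter stimulated with 17beta-estradiol; nearly all actives have a fitted effect of over 45% in size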)
# [16] = qHTS assay to identify aromatase inhibitors - cell viability counter screen (AID 743084);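 note: cells stimulated with testosterone during compound exposure; nearly all actives have a fitted effect of over 55% in size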; note: potency is the fitted concentration of half-maximal effect
# [17] = qHTS assay to identify small molecule that activate the aryl hydrocarbon receptor (AhR) signaling pathway - cell viability counter screen (AID 743086); note: nearly all actives have a fitted effect of over 45% in size; note: potency is the fitted concentration of half-maximal effect
# Method in brief: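 HepG2-AhR-luc (HG2L7.5c1) cells, 4000/well, treated 24 h at 37 C with compound; viability measured as CellTiter-Fluor fluorescence after 30 min in the same wells as the luciferase read.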
# [18] = qHTS assay to identify small molecule phospholipidosis (PLD) inducers (AID 1259344; active = well fitted curve in the direction sought with a large enough effect; an effect the other way counts as inactive or inconclusive)
# Method in brief: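 Read-out is LipidTOX Red fluorescence (ex 595/em 615) imaged in HepG2 cells after 24 h compound exposure at 37 C, with Hoechst nuclear counterstain (ex 352/em 461) allowing per-cell normalisation.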
# [19] = qHTS assay to identify small molecule antagonists of the estrogen receptor alpha (ER-alpha) signaling pathway using the BG1 cell line - cell viability counter screen (AID 743081);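 note: compound given together with 17beta-estradiol as the ER stimulus; series mostly up to about 70 µM; nearly all actives have a fitted effect of over 45% in size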
# [20] = molecular target: Aromatase (Homo sapiens) (UniProt P11511); assay: qHTS assay to identify aromatase inhibitors (AID 743083); note: series mostly up to about 70 µM; nearly all actives have a fitted effect of over 55% in size
# Chain of Aromatase (Homo sapiens) (P11511 whole entry, looked up): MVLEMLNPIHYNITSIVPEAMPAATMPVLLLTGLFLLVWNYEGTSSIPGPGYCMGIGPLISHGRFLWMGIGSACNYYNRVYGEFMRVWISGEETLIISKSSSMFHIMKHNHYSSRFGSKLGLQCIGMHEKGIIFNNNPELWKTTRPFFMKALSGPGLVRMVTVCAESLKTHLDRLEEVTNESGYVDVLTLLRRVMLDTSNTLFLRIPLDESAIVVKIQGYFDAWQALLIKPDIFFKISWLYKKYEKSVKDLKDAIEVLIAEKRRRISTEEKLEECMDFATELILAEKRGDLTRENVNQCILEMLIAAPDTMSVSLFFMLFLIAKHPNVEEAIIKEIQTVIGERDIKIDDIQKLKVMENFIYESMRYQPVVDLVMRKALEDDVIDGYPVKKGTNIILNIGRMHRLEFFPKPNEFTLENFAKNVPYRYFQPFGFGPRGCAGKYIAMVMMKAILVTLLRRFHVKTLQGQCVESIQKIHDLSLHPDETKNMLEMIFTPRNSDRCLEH
Compound,Potency [1],Potency [2],Potency [3],Potency [4],outcome [5],Potency [6],Potency [7],Potency [8],outcome [9],Potency [10],Potency [11],Potency [12],Potency [13],Potency [14],Potency [15],Potency [16],Potency [17],Potency [18],Potency [19],Potency [20]
N#CC(C#N)=Cc1cc(O)c(O)c(O)c1,inactive,inactive,29.8 µM (active),inactive,inactive,inactive,inactive,inactive,inactive,inactive,inactive,21.1 µM (active),inactive,inactive,inactive,26.6 µM (active),13.3 µM (active),inactive,–,–
c1ccc2c(c1)Sc1ccccc1N2C[C@@H]1CN2CCC1CC2,inactive,inactive,inactive,inactive,inactive,inactive,inactive,inactive,inactive,inactive,inactive,–,inactive,–,inactive,inactive,inactive,inactive,inactive,inactive
CCCCNC(C)(C)[P+](=O)O,inactive,inactive,inactive,inactive,inactive,inactive,inactive,inactive,inactive,inactive,inactive,inactive,inactive,inactive,–,inactive,inactive,inactive,–,inactive
CCCC(=O)OC(C(Cl)(Cl)Cl)P(=O)(OC)OC (centres undefined),inactive,inactive,–,inactive,inactive,inactive,inactive,inactive,inactive,inactive,inactive,inactive,inactive,inactive,inactive,inactive,inactive,inactive,inactive,inactive
O=C(O)CCCO,inactive,inactive,inactive,inactive,inactive,inactive,inactive,inactive,inactive,inactive,inactive,inactive,inactive,inactive,inactive,inactive,inactive,inactive,inactive,inactive
C=CCC1([C@@H](C)CCC)C(=O)NC(=O)NC1=O,inactive,inactive,inactive,inactive,inactive,inactive,inactive,inactive,inactive,inactive,inactive,–,inactive,inactive,inactive,inactive,inactive,inactive,inactive,inactive
CN1C(=O)CC(=O)N(c2ccccc2)c2cc(Cl)ccc21,inactive,inactive,inactive,inactive,inactive,inactive,inactive,inactive,inactive,inactive,inactive,inactive,inactive,inactive,inactive,inactive,inactive,inactive,inactive,inactive
O=C1CN=C(c2ccccc2)c2cc(Cl)ccc2N1,inactive,inactive,inactive,inactive,inactive,inactive,inactive,inactive,inactive,inactive,inactive,–,inactive,inactive,inactive,inactive,inactive,inactive,–,inactive
Clc1ccc2c(c1)C(c1ccccc1)=NCc1nncn1-2,inactive,inactive,inactive,inactive,inactive,inactive,inactive,inactive,inactive,inactive,inactive,inactive,inactive,inactive,inactive,inactive,inactive,inactive,inactive,inactive
O=C(NC(=O)c1c(F)cccc1F)Nc1ccc(Cl)c(Oc2ncc(C(F)(F)F)cc2Cl)c1,inactive,–,inactive,inactive,inactive,inactive,inactive,inactive,inactive,inactive,inactive,–,inactive,inactive,inactive,inactive,inactive,inactive,inactive,inactive
CN1[C@@H]2CC[C@H]1CC(OC(=O)C(CO)c1ccccc1)C2 (some centres undefined),–,–,–,–,–,–,–,–,–,–,–,–,–,–,–,–,–,–,–,inactive
